Laboratory results reported in PubChem BioAssay (EPA / NIEHS).
Several values for one entry are separate records, joined by “and”; a condition that tells them apart may be missing. Identical values can stand only once. Results filed as inconclusive are left out. Where a structure was tested more than once in an assay, its records may differ in their call. Activity calls are given as the source filed them. How the source made its calls: active means hit-call score of the fitted dose curve at least 0.9, where 1 is the maximum; inconclusive means response in the unintended direction; inactive means score below 0.9.

These molecules were tested against Cellular tumor antigen p53 (Homo sapiens) (UniProt P04637) (assay: TOX21_p53_BLA_p5_ratio: Tox21 HCT-116 p53 Agonism Beta-lactamase Assay, Ratio, Phase 5 (AID 2283599)).
Text: TOX21_p53_BLA_p5 is a cell-based, single-readout assay that uses HCT116, a human intestinal cell line, […] in a 1536-well plate.TOX21_p53_BLA_p5_ratio is an assay readout measuring reporter gene via receptor activity and designed using inducible reporter (beta lactamase induction) detected with GAL4 b-lactamase reporter gene. The signal is derived from the ratio of cleaved (ch2) to uncleaved (ch1) reporter gene substrate used as the measure of target activity.Data from the assay component TOX21_p53_BLA_p5_ratio was analyzed into 1 assay endpoint. This assay endpoint, TOX21_p53_BLA_p5_ratio, was analyzed in the positive analysis fitting direction relative to DMSO as the negative control and baseline of activity. Using a type of inducible reporter, gain-of-signal activity can be used to understand changes in the reporter gene as they relate to the gene TP53. Furthermore, this assay endpoint can be referred to as a primary readout, because this assay has produced multiple assay endpoints and this ratio serves a reporter gene function to understand target activity. To generalize the intended target to other relatable targets, this assay endpoint is annotated to the DNA binding intended target family, where the subfamily is tumor suppressor.
Thawing Method: Place 14 mL of pre-warmed thaw medium into a 15 mL of conical tub. Remove the vial of cells to be thawed from liquid nitrogen and thaw rapidly by placing at 37C in a water bath with gentle agitation for 1-2 minutes. Decontaminate the vial by wiping with 70% ethanol before opening in a biological safety cabinet. Transfer the vial contents drop-wise into 14 mL of thaw medium in a sterile 15-mL conical tub. Centrifuge cells at 900 rpm for 4 minutes and resuspend in thaw medium. Transfer contents to the T75 tissue culture flask containing Thaw Medium and place flask in a humidified 37C/5% CO2 incubator. Switch to growth medium at first passage.Propagation Method: Aspirate medium, rinse once in DPBS, add 0.25% Trypsin/EDTA and swirl to coat the cell evenly. Add an equal volume of Growth Medium to inactivate Trypsin after 2-3 minutes incubation at 37C. Centrifuge cells at 900 rpm for 4 minutes and resuspend in growth medium. Cell should be passage or fed at least twice a week.Assay Protocol: Harvest cells from culture in growth medium and resuspend in assay medium. 2.2 Dispense 4000 cells/5 uL/well into 1536-well black/clear bottom plates using a Multidrop dispenser. After the cells were incubated at 37C for 5 hours, 23 nL of compounds dissolved in DMSO were transferred to the assay plate by a PinTool resulting in a 217-fold dilution. Incubate the plates for 16 hours at 37C, 5% CO2. Add 1 uL of 6X LiveBLAzer FRET B/G (CCF4-AM) Substrate Mixture to each well using a BioRAPTR dispenser and incubate the plates at room temperature for 2 hours. Measure fluorescence intensity at 460 and 530 nm emission and 405 nm excitation by an Envision detector. Data is expressed as the ratio of 460nm/530nm emissions. Add 4 uL of Cell-titer Glo to each well using BioRAPTR and incubate the plates at room temperature for 2 hours. Measure fluorescence intensity by a VewLux plate reader.

Cellular tumor antigen p53 (Homo sapiens), sequence (P04637 whole entry, looked up, the tested form may be a part): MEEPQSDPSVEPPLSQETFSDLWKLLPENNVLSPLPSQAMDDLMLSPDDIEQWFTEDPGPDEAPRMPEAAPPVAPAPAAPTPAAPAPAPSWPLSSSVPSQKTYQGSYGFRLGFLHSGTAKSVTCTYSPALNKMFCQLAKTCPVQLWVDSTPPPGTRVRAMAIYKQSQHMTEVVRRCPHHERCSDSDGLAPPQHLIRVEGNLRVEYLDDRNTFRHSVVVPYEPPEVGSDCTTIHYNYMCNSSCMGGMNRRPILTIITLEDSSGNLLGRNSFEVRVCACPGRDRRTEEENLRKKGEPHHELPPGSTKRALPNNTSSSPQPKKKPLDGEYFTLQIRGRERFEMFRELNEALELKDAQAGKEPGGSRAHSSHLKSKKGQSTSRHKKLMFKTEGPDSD

Q: With `COc1nc(C)nc(NC(=O)NS(=O)(=O)c2ccccc2OCCCl)n1` as the molecule, how does the outcome read?
A: Its outcome is “inactive”.

Q: `O=C(c1ccc(O)cc1O)c1ccc(O)cc1O` was tested. Which AC50 did it give?
A: Its AC50 is 76.4 µM (active) and 74.5 µM (active).

Q: For `COC(=O)c1ccc(I)cc1S(=O)(=O)NC(=O)Nc1nc(C)nc(OC)n1`, which outcome is on record?
A: Its outcome is “inactive”.

Q: How did the outcome turn out when `CCCCC(CC)COC(=O)c1ccccc1C(=O)O` (configuration not stated) was run?
A: Its outcome is “inactive”.

Q: How did the outcome turn out when `O=C(O)C1(C(=O)Nc2ccc(Cl)cc2Cl)CC1` was run?
A: Its outcome is “inactive”.

Q: Which outcome does the source give for `CSC(=O)c1cccc2nnsc12` here?
A: The outcome was “inactive”.

Q: `CN(C)C(=O)Nc1ccc(Cl)c(Cl)c1` was tested. Which outcome did it give?
A: The outcome was “inactive”.

Q: `CCCN(CCC)c1c([N+](=O)[O-])cc(C(F)(F)F)c(N)c1[N+](=O)[O-]` was tested. Which AC50 did it give?
A: The AC50 was 67.5 µM (active).

Q: With `CCN(Cc1c(F)cccc1Cl)c1c([N+](=O)[O-])cc(C(F)(F)F)cc1[N+](=O)[O-]` as the molecule, how does the outcome read?
A: Its outcome is “inactive”.

Q: For `CCOC(=O)NCCOc1ccc(Oc2ccccc2)cc1`, which outcome is on record?
A: The outcome was “inactive”.

Q: How did the AC50 turn out when `CC(C)CCCCCCc1ccc(O)cc1` was run?
A: The AC50 was 39.9 µM (active).

Q: And the outcome?
A: The outcome was “inactive”.

Q: With `CCOC(=O)c1ccc(O)cc1` as the molecule, how does the outcome read?
A: The outcome was “inactive”.

Q: Which AC50 does the source give for `O=C(Nc1ccc([N+](=O)[O-])cc1Cl)c1cc(Cl)ccc1O` here?
A: Its AC50 is 315 nM (active) and 320 nM (active).

Q: For `N[C@@H](Cc1cc(I)c(Oc2ccc(O)c(I)c2)c(I)c1)C(=O)O`, which AC50 is on record?
A: The AC50 was 36.8 µM (active).

Q: What about the outcome of the same molecule?
A: The outcome was “inactive”.

Q: `COCCO` was tested. Which outcome did it give?
A: The outcome was “inactive”.

Q: How did the outcome turn out when `CCCOC(=O)c1ccc(C(=O)OCCC)nc1` was run?
A: Its outcome is “inactive”.

Q: How did the outcome turn out when `C#CCOC(=O)[C@@H](C)Oc1ccc(Oc2ncc(Cl)cc2F)cc1` was run?
A: The outcome was “inactive”.

Q: Which outcome does the source give for `C[C@]12CC[C@@H]3c4ccc(O)cc4C[C@@H](CCCCCCCCCS(=O)CCCC(F)(F)C(F)(F)F)[C@H]3[C@@H]1CC[C@@H]2O` (some centres not stated) here?
A: Its outcome is “inactive”.

Q: How did the outcome turn out when `OB(O)O` was run?
A: The outcome was “inactive”.

Q: With `CCCOC(=O)NCCCN(C)C` as the molecule, how does the outcome read?
A: The outcome was “inactive”.

Q: Which AC50 does the source give for `Oc1ccc(C(c2ccc(O)cc2)C(Cl)(Cl)Cl)cc1` here?
A: The AC50 was 80.8 µM (active) and 85.1 µM (active).

Q: How did the outcome turn out when `C[C@]12C[C@H](O)[C@H]3[C@@H](CCC4=CC(=O)CC[C@@]43C)[C@@H]1CC[C@@H]2C(=O)CO` was run?
A: The outcome was “inactive”.

Q: How did the outcome turn out when `CC(=O)S[C@@H]1CC2=CC(=O)CC[C@]2(C)[C@H]2CC[C@@]3(C)[C@@H](CC[C@@]34CCC(=O)O4)[C@H]12` was run?
A: The outcome was “inactive”.

Q: `CC(C)(c1ccc(O)cc1)c1ccc(O)cc1` was tested. Which outcome did it give?
A: Its outcome is “inactive”.

Q: Which outcome does the source give for `CCCCOC(=O)C(C)Oc1ccc(Oc2ccc(C(F)(F)F)cn2)cc1` (configuration not stated) here?
A: The outcome was “inactive”.

Q: How did the outcome turn out when `c1ccc(Nc2ccccc2)cc1` was run?
A: Its outcome is “inactive”.

Q: `CCNc1nc(N)nc(Cl)n1` was tested. Which outcome did it give?
A: Its outcome is “inactive”.

Q: `C#C[C@]1(O)CC[C@H]2[C@@H]3CCC4=CC(=O)CC[C@@H]4[C@H]3CC[C@@]21CC` was tested. Which outcome did it give?
A: The outcome was “inactive”.

Q: Which outcome does the source give for `O=C(O)c1ccccc1` here?
A: Its outcome is “inactive”.

Q: How did the outcome turn out when `CC(=O)[C@H]1CC[C@H]2[C@@H]3CCC4=CC(=O)CC[C@]4(C)[C@H]3CC[C@]12C` was run?
A: Its outcome is “inactive”.

Q: How did the outcome turn out when `CCCCC(CC)CN1C(=O)C2C3C=CC(C3)C2C1=O` (configuration not stated) was run?
A: Its outcome is “inactive”.

Q: Which outcome does the source give for `CCOC(=O)C(C)Oc1ccc(Oc2nc3ccc(Cl)cc3o2)cc1` (configuration not stated) here?
A: Its outcome is “inactive”.

Q: Which outcome does the source give for `CCCCCCC(C)OC(=O)COc1nc(F)c(Cl)c(N)c1Cl` (configuration not stated) here?
A: Its outcome is “inactive”.

Q: For `CCSC(=O)N(CC(C)C)CC(C)C`, which outcome is on record?
A: The outcome was “inactive”.

Q: Which outcome does the source give for `Cc1nn(C)c(Oc2ccccc2)c1C=NOCc1ccc(C(=O)OC(C)(C)C)cc1` here?
A: Its outcome is “inactive”.
